Assay outcomes deposited in PubChem BioAssay by National Center for Advancing Translational Sciences (NCATS).
SMN2 splice up: enhancers of SMN2 splice variant expression | HEK293 SMN2-luciferase splicing reporter, luminescence, 30-36 h | Potency, µM (titrated, usually from 46.1 µM), inactives show at the highest dose activity change, positive = activation, most hits filed as activators | hit rate 2.8% among 210,000; further: % of control where 0% means no effect; nearly all actives have a fitted effect of over 55% in size
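qHTS luciferase splicing reporter: luminescence rises when SMN2 exon 7 is included in transfected HEK293 cells. Compound exposure lasted 30-36 h at 37C, with 4.5 mM final sodium butyrate as control, followed by a ONE-Glo read.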
ELG1 genotox: induces genotoxicity in HEK293T cells with luciferase-tagged ELG1. HEK293T ELG1-luciferase reporter, luminescence, 16 h. Potency, µM (top dose mostly 46 µM), for inactives: at the top dose activity change, positive = activation, hits mostly activators. hit rate 1.3% among 330,000; further: % of control where 0% means no effect; nearly all actives have a fitted effect of over 60% in size
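Reporter readout depends on ELG1 protein level, which increases with genetic stress. After 16 hr compound exposure at 37 °C, luciferase activity was quantified using ONE-Glo.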
Rab9 prom act: activates the Rab9 promoter; Huh7 Rab9 promoter-luciferase reporter, luminescence, 24 h; Potency, µM (titrated, usually from 9.22 µM), for the others: top-dose activation, negative = inhibition, usual class: activators; hit rate 2.8% among 320,000; further: % of control where 0% means no effect; nearly all actives have a fitted effect of over 60% in size
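Promoter activation is measured as luciferase luminescence in Huh7 cells stably transfected with a Rab9 promoter–luciferase construct, following 24 h compound exposure at 37 °C and 10 min reagent incubation at ambient temperature.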
NPC1 promoter act: NPC1 promoter activation; Huh7 NPC1 promoter luciferase reporter, 24 h; Potency, µM (top dose mostly 9.22 µM), inactives show at the top dose activation, usual class: activators; hit rate 2.4% among 320,000; AID 485313; further: % of control where 0% means no effect; nearly all actives have a fitted effect of over 60% in size
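In 1536-well qHTS, Huh7 cells harboring an NPC1 promoter–luciferase construct received compound for 24 h; activation was quantified by luminescence following luciferase reagent addition.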
Luc counter: counter-screen: inhibitors of Kinase-Glo firefly luciferase; Kinase-Glo luciferase, ATP luminescence, 8 min; Q27757; Potency, µM (top dose mostly 38.3 µM), for the others: at the highest dose activity change, negative = inhibition, usual class: inhibitors; hit rate 0.28% among 200,000; further: on the % scale 0 is the no-effect control and ±100 the full control effect; nearly all actives have a fitted effect of over 60% in size
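Compound is pinned into ATP-containing buffer (10 uM ATP, imidazole pH 7.2, 7 mM MgCl2). Kinase-Glo luciferase reagent is then added. Light output is recorded following an 8-min room-temperature incubation.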
FLuc modulator: counter-screen for miR-21 project: firefly luciferase inhibitors or activators | purified FLuc, Km substrates, luminescence inhibition | AID 588342 | P08659 | Potency, µM (top dose mostly 57.5 µM), for the others: top-dose activity change, negative = inhibition, hits mostly inhibitors | hit rate 6.9% among 360,000;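 further: plate controls were vehicle for no effect and reference inhibitor for full effect; nearly all actives have a fitted effect of over 55% in size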
Target sequence (P08659 whole entry, looked up): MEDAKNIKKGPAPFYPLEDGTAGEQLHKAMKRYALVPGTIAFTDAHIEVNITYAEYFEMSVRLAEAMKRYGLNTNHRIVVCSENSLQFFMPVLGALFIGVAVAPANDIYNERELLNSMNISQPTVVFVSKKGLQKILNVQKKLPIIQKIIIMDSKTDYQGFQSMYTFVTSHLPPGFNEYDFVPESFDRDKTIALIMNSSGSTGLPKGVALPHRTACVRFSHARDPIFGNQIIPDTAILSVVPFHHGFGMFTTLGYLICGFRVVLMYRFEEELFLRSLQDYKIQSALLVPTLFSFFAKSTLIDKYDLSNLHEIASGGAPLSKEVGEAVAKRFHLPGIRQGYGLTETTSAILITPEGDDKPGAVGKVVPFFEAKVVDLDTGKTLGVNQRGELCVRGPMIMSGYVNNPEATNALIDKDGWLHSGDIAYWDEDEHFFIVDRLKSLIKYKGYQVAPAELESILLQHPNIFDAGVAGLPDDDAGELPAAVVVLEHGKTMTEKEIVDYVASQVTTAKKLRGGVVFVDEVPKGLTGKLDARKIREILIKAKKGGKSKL
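Purified P. pyralis luciferase, 10 nM final, with Km-level 10 uM D-luciferin and 10 uM ATP in 50 mM Tris acetate pH 7.5, 10 mM Mg acetate, 0.01% Tween-20, 0.05% BSA; 6-point qHTS titration about 60 µM downward; luminescence read.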
Numbers without * were called inactive; [ ] = remark or other dose. The list is not random: actives were taken first. Their share in the collection is about 7.3%. The call rests on the fitted dose curve; in most records, active means well fitted curve in the direction sought with a large enough effect; inconclusive means small, poorly fitted or top-dose-only effect, or another doubt; inactive means no such curve, though single readings can be large; an effect the other way counts as inactive or inconclusive. Potency means the concentration at half of the fitted maximal effect.

`CCOc1ccc2nc(N3CCCC(C(=O)NCCc4ccc(SC)cc4)C3)sc2c1` (configuration not stated) gave SMN2 splice up 20µM* and FLuc modulator -19.7%.
CCNC(=O)Nc1nc2ccccc2s1 was read as SMN2 splice up 14.1µM*, ELG1 genotox inconclusive, Rab9 prom act inconclusive, NPC1 promoter act 3.98µM*, Luc counter -2.4% and FLuc modulator 23.9µM*.
COc1cc2c(cc1NC(=O)c1ccncc1)oc1ccccc12 was read as SMN2 splice up -7.5%, ELG1 genotox inconclusive, Rab9 prom act 24.5%, NPC1 promoter act 26.7%, Luc counter 1.1% and FLuc modulator inconclusive.
For CC(C)Cn1c(=O)c2ccccc2n2c(CCC(=O)Nc3cccc(Cl)c3)nnc12 the results were SMN2 splice up 6.3% and FLuc modulator -2.2%.
`C(/C=C/c1ccco1)=N/N1CCN(c2ccccc2)CC1` gave SMN2 splice up inconclusive, ELG1 genotox inconclusive, Rab9 prom act 3.55µM*, NPC1 promoter act 1.58µM*, Luc counter -11.9% and FLuc modulator 8.49µM*.
`COc1ccccc1Cc1nc2ccccc2nc1SCC(=O)N1CCN(c2ccccc2)CC1` gave FLuc modulator -1.0%.
`CCOc1ccc(C(=O)Nc2ccc3c(c2)OCCO3)cc1Br` gave SMN2 splice up 15.8µM* and FLuc modulator 1.35µM*.
For Cn1c(=O)c2c(nc(SCC(=O)Nc3ccccc3F)n2Cc2ccccc2F)n(C)c1=O the results were SMN2 splice up 0.6% and FLuc modulator 0.1%.
Screening CCCc1nnc(NC(=O)c2cc3ccccc3o2)s1 returned ELG1 genotox 27.4%, Rab9 prom act 3.98µM*, NPC1 promoter act 3.55µM* and FLuc modulator 13.5µM*.
Cc1ccc2c(c1)c(=O)c(C(=O)c1ccncc1)cn2CC(=O)Nc1c(C)cccc1C was read as FLuc modulator 3.0%.
`Cc1[nH]n(-c2ccccc2)c(=O)c1N=Nc1nccs1` gave SMN2 splice up -31.7%, ELG1 genotox 6.5%, Rab9 prom act 10.1%, NPC1 promoter act 18.9%, Luc counter -7.2% and FLuc modulator 19µM*.
`O=C(Nc1cc(Cl)ccc1Cl)c1noc2c1CCCC2` gave ELG1 genotox 0.6%, Rab9 prom act -2.1%, NPC1 promoter act 2.2% and FLuc modulator -9.2%.
`COc1ccccc1NS(=O)(=O)c1cccc(NC(=O)c2cc3ccccc3oc2=O)c1` gave SMN2 splice up 14.1µM*, ELG1 genotox 23.1µM*, Rab9 prom act 3.16µM*, NPC1 promoter act 2.51µM*, Luc counter -17.2% and FLuc modulator 10.7µM*.
`COc1ccccc1CNc1ncnc2c1cnn2-c1ccccc1` gave ELG1 genotox 11.6%, Rab9 prom act 2.8%, NPC1 promoter act 17.4% and FLuc modulator inconclusive.
Screening CS(=O)(=O)c1ccc2nc(NC(=O)c3ccc(NS(=O)(=O)c4cccc([N+](=O)[O-])c4)cc3)sc2c1 returned ELG1 genotox -1.0%, Rab9 prom act 11.5%, NPC1 promoter act -3.0% and FLuc modulator 10.7µM*.
For Cc1ccc2c(c1)COc1c3ccc(C(=O)N[C@@H](C)CO)cc3nn1-2 the results were ELG1 genotox inconclusive, Rab9 prom act 2.24µM*, NPC1 promoter act 1.58µM* and FLuc modulator 3.38µM*.
Screening Nc1c(C(=O)NCCc2ccccc2)nnn1CC(=O)Nc1ccc(Cl)cc1 returned FLuc modulator 0.3%.
Screening CCc1ccc2nc(N3C(=O)C(O)=C(C(=O)c4ccco4)C3c3cccs3)sc2c1 (configuration not stated) returned SMN2 splice up inconclusive, ELG1 genotox 4.6%, Rab9 prom act 1.4%, NPC1 promoter act -4.6%, Luc counter 3.1% and FLuc modulator inconclusive.
For Cc1cc(NC(=O)CSc2nc3c(cc2C#N)CCCC3)no1 the results were SMN2 splice up 3.98µM*, ELG1 genotox inconclusive, Rab9 prom act 1.58µM*, NPC1 promoter act 2.51µM*, Luc counter -0.4% and FLuc modulator inconclusive.
`O=C(Nc1ccn(Cc2ccccc2)n1)c1ccc(F)cc1` gave SMN2 splice up 4.0%, ELG1 genotox inconclusive, Rab9 prom act 2.82µM*, NPC1 promoter act 2µM*, Luc counter -3.7% and FLuc modulator 6.75µM*.
`O=C1CCCC/C1=C\Nc1ccccc1C(=O)O` gave SMN2 splice up -5.8%, ELG1 genotox 3.3%, Rab9 prom act 2.1%, NPC1 promoter act -2.8%, Luc counter 0.0% and FLuc modulator -14.5%.
`COc1ccccc1CNC(=O)CCC1N=C2c3ccccc3N=C(SCc3ccc(C)cc3C)N2C1=O` (configuration not stated) gave SMN2 splice up 5.4% and FLuc modulator -2.0%.
For C=CCSc1nc2ccccc2c(=O)[nH]1 the results were SMN2 splice up 12.1%, ELG1 genotox 7.5%, Rab9 prom act -17.8%, NPC1 promoter act 0.9%, Luc counter -0.5% and FLuc modulator -5.2%.
Screening O=C(O)Cc1ccc(NC(=O)c2ccc(NC(=O)C3CC3)cc2)cc1 returned ELG1 genotox -0.4%, Rab9 prom act 19.2%, NPC1 promoter act -2.0% and FLuc modulator 16.9µM*.
For COc1ccc(CNc2ccc([N+](=O)[O-])cn2)cc1 the results were ELG1 genotox inconclusive, Rab9 prom act 3.98µM*, NPC1 promoter act 3.16µM* and FLuc modulator 10.7µM*.
CN(C)c1ccc(/C(=N\O)c2ccccc2)cc1 was read as SMN2 splice up 21.5%, ELG1 genotox 23.0%, Rab9 prom act 13.9%, NPC1 promoter act 27.3%, Luc counter -4.8% and FLuc modulator inconclusive.
`O=C(CN1C(=O)S/C(=C/c2ccc(N3CCOCC3)cc2)C1=O)N1CCOCC1` gave SMN2 splice up inconclusive, ELG1 genotox inconclusive, Rab9 prom act 21.7%, NPC1 promoter act 27.3%, Luc counter -9.6% and FLuc modulator 3.01µM*.
O=C(COc1ccc2c(c1)CCC2)NCc1cccc(Cl)c1 was read as ELG1 genotox -2.8%, Rab9 prom act -4.3%, NPC1 promoter act -3.1% and FLuc modulator -8.5%.
For COCCCNC(=O)c1[nH]c2cc(OC)ccc2c1Sc1ccc(C)cc1 the results were FLuc modulator -1.3%.
CC(C)NC(=O)c1cc2c(=O)n3ccccc3nc2s1 was read as ELG1 genotox -1.1%, Rab9 prom act -0.3%, NPC1 promoter act 1.7% and FLuc modulator -1.0%.
Screening Cc1ccc(N2CCN(/N=C/C=C/c3ccccc3)CC2)cc1 returned SMN2 splice up -14.7%, ELG1 genotox 1.2%, Rab9 prom act 2.3%, NPC1 promoter act -3.3%, Luc counter 2.7% and FLuc modulator -1.0%.
For Cn1c(/C=N/NC(=O)c2ccccc2)nc2ccccc21 the results were SMN2 splice up -17.1%, ELG1 genotox 2.6%, Rab9 prom act 12.1%, NPC1 promoter act 11.5%, Luc counter -0.4% and FLuc modulator -13.9%.
For O=C(O)C1C2CCC(C2)C1C(=O)Nc1nc2ccccc2s1 (configuration not stated) the results were ELG1 genotox 16.1%, Rab9 prom act -0.3%, NPC1 promoter act 0.5%, Luc counter 2.9% and FLuc modulator -0.4%.
